Test results reported in PubChem BioAssay AID720650 (Broad Institute, 2013).
Unmarked numbers belong to inactive results. Active and inactive are the calls of the source. The rule behind the calls is not given here.

assay: C difficile toxins, biochemical counterscreen, UDPG substrate absence, confirmatory dose response (AID 720650); settings: series mostly up to 19.5 µM; activity change, negative = inhibition: at the top concentration

Row | SMILES | activity change, negative = inhibition [%] | AC50
1 | Cc1ccc(/C=C/c2onc(C)c2S(=O)(=O)N2CCC(C(=O)NC(C)(C)C)CC2)cc1 | -0.872 | –
2 | O=C(COc1ccc(/C=N/NC(=O)c2ccc(O)cc2)cc1)Nc1cccc([N+](=O)[O-])c1 | -5.22 | –
3 | CC1(C)OC2C(O1)[C@@H](CO)O[C@H]2n1cnc2c(N)ncnc21 (stereo partly drawn) | 0.905 | –
4 | CC1(C)CC(=O)C(C=Nc2ccc(O)cc2)=C(O)C1 | – | 5.68 µM (active)
5 | CCN1CCN(S(=O)(=O)c2ccc3[nH]c(=O)oc3c2)CC1 | 1.66 | –
6 | COc1ccccc1CNC(=O)CNC(=O)N1CC(=O)Nc2ccccc21 | -6.27 | –
7 | CN(C(=O)COC(=O)CNC(=O)c1ccccc1Cl)c1ccccc1 | -13.6 | –
8 | O=C(CSc1ccccc1)Nc1cc(S(=O)(=O)N2CCOCC2)ccc1N1CCOCC1 | -3.91 | –
9 | O=c1c2ccc(Cl)cc2[nH]c(=S)n1-c1cccnc1 | -0.508 | –
10 | CNC(=O)C[C@H]1CC[C@@H]2[C@@H](COc3ccc(NC(=O)c4ccc(OC)cc4)cc3C(=O)N2C)O1 | -23.2 | –
11 | COc1ccccc1C=C1SC(=S)NC1=O | -7.14 | –
12 | Cc1ccc2c(c1)-c1c(cnn1CC(=O)NC(C)CCc1ccco1)CO2 (stereo not drawn) | -12.6 | –
13 | C[C@@H]1CN([C@H](C)CO)S(=O)(=O)c2ccc(-c3ccncc3)cc2O[C@@H]1CN(C)Cc1ccc(Oc2ccccc2)cc1 | -4.46 | –
14 | C/C(=N\Nc1cc(N2CCOCC2)ncn1)c1ccc(O)cc1 | -20.3 | –
15 | C=CCc1ccc(O)c(-c2ccc(O)c(CC=C)c2)c1 | – | > 39 µM
16 | COc1cc(/C=C/C(=O)OCC(=O)c2ccc[nH]2)ccc1O | -4.17 | –
17 | Cc1ccc(S(=O)(=O)N2CCCC2C(=O)Nc2ccc(O)cc2)cc1 (stereo not drawn) | – | 16.6 µM (active)
18 | COc1ccc(Cl)cc1NC(=S)NC1CCCC1 | -4.37 | –
19 | CCCCc1[nH]c(=O)c(C#N)c2c1CCCC2 | -12.9 | –

Row | SMILES | activity change, negative = inhibition [%] | AC50
20 | CC1(C)Cc2nc(Cl)c(C#N)cc2CO1 | – | > 39 µM
21 | O=C(O)c1ccc(-n2nnc3ccccc32)c([N+](=O)[O-])c1 | 11.4 | –
22 | CC(C)C12NC(=O)NC(=O)N1CCS2 (stereo not drawn) | -8.68 | –
23 | CC(=O)c1cccc(-c2ccnc3c2CC(C(=O)NCc2ccccc2)O3)c1 (stereo not drawn) | -7.26 | –
24 | COc1cc(/C=C/C(=O)OCC(=O)N(C)Cc2ccccc2)ccc1O | -5.74 | –
25 | Cc1ccc(S(=O)(=O)Oc2cccc(/C=N/n3cnnc3)c2)cc1 | – | > 39 µM
26 | CCCNC(=O)N1CC[C@@H]2[C@@H](CO)N(C)c3ccc(-c4ccccc4)cc3[C@@H]21 | – | 3.93 µM (active)
27 | NC(=O)C1(Nc2ccc(-c3ccc(Br)cc3)cc2)CCCC1 | -11.7 | –
28 | COc1ccc(C(=O)N2CCOCC2)cc1S(=O)(=O)N1CCCc2ccccc21 | -11.2 | –
29 | COc1cc(/C=C/C(=O)OCC(=O)NCc2ccco2)ccc1O | -18.6 | –
30 | CCOC(=O)N1CCN=C1SCc1ccc(Cl)c(Cl)c1 | -20.3 | –
31 | COc1ccc(-c2ccc(OC(=O)NC3CCS(=O)(=O)C3)cc2)cc1 (stereo not drawn) | – | 12.6 µM (active)
32 | OCC[C@H]1C[C@H](O)[C@@H](O)[C@@]2(Cc3ccccc3CO2)O1 | -8 | –
33 | COc1cc(Cn2nnc3ccccc32)ccc1O | – | 15.8 µM (active)
34 | C[C@@H]1CN([C@@H](C)CO)S(=O)(=O)c2ccc(C#Cc3ccncc3)cc2O[C@H]1CN(C)C(=O)C1CC1 | -4.95 | –
35 | O=C(NNc1ccc(-c2csnn2)cc1)c1cc(Cl)cc(Cl)c1 | – | < 0.16 µM (active)
36 | CCCn1c(N)c(C(=O)COC(=O)c2cccc(S(=O)(=O)N3CCOCC3)c2)c(=O)[nH]c1=O | -15.3 | –
37 | C[C@H](CO)N1C[C@H](C)[C@@H](CN(C)CC2CCCCC2)Oc2ccc(NC(=O)CCN3CCOCC3)cc2C1=O | -0.583 | –
38 | COc1cccc(Oc2ccc3nnc(C(F)(F)F)n3n2)c1 | -6.85 | –
